# GLP-1R inv ag: GLP-1 receptor (human) inverse agonism; HEK293 GLP-1R CRE-luciferase, luminescence, 24 h; GLP-1R form is constitutively active; 410,000 compounds, 1.6% hits; AID 624417; Potency, µM (series often up to 38.3 µM), without a hit: at the top dose activity change, negative = inhibition, hits mostly inhibitors; P43220; also: % is scaled to controls: 0 for no effect and ±100 for the full control effect; nearly all actives have a fitted effect of over 55% in size
#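 Cells are plated, allowed 12 hours at 37 deg C, then treated with compounds for 24 hr before luciferase detection reagent is added and luminescence is read after 12 min at room temperature. The HEK293 line carries constitutively active GLP-1R with a cAMP-responsive reporter.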
# GLP-1R agonist: GLP-1 receptor (human) agonism; 380,000 compounds, 0.007% hits; Potency, µM (highest dose often 45.6 µM), for inactives: at the highest dose activation, hits mostly activators; HEK293 GLP-1R CRE-luciferase, luminescence, 4-6 h; cells express a hypersensitive GLP-1R form; P43220; also: % of control where 0% means no effect
# PTHR1 ag: PTHR1 (human) receptor agonism | Potency, µM (top dose mostly 115 µM), for inactives: at the top dose activation, usual class: activators | HEK293 GP2 PTHR1 cells, GloSensor cAMP luminescence, 1 h | 410,000 compounds, 0.075% hits | AID 743266 | Q03431; also: nearly all actives have a fitted effect of over 55% in size
# Target sequence (Q03431 whole entry, looked up): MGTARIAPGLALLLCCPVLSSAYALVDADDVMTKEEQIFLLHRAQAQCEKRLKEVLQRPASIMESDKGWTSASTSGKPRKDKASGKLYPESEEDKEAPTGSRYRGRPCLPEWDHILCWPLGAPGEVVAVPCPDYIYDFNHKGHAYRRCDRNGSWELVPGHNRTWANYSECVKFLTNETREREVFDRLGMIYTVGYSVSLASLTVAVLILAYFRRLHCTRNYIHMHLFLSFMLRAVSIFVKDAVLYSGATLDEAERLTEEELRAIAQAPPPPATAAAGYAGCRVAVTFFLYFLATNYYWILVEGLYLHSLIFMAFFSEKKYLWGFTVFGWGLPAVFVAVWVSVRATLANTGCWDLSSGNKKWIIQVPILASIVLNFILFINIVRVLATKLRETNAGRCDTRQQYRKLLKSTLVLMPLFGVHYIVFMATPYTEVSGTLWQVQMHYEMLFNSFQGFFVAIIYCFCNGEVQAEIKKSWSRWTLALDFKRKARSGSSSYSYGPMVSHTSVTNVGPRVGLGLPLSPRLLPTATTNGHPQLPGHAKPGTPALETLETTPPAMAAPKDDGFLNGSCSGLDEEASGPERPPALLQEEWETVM
#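 HEK-293-derived GP2 cells expressing PTHR1 and a GloSensor cAMP reporter, 3,000/well, plated overnight, given luciferin plus IBMX (each 0.5 mM as added) for 1 h at 37 °C, then compound for 1 h at 37 °C. Luminescence was read after 15 min at room temperature.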
# HEK293 tox: cytotoxicity in counter-screen for GLP-1R inverse agonists. Potency, µM (series often up to 38.3 µM), inactives show at the highest dose activity change, negative = inhibition, hits mostly inhibitors. 410,000 compounds, 0.13% hits. HEK293 cAMP-luciferase reporter cells, luminescence, 24 h. AID 624418;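 also: loss of luciferase light is scored as toxicity; % is scaled to controls: 0 for no effect and ±100 for the full control effect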
#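 Seeding density was 200 cells/uL; after overnight-length (12 h) culture, 23 nL compounds went on for 24 h at 37 °C. Readout used a luciferase detection reagent, luminescence taken after 12 min at room temperature.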
# Numbers without * were called inactive; i = inactive; ? = inconclusive; / = no result given; [ ] = dose if it differs, or a comment. Compounds with a hit are over-represented: about 1.7% of the library has one in this group of screens. Calls follow the shape of the dose curve; as a rule, active = well fitted curve in the direction sought with a large enough effect; inconclusive = small, poorly fitted or top-dose-only effect, or another doubt; inactive = no such curve, though single readings can be large; an effect the other way counts as inactive or inconclusive. Potency is read from the fitted curve at half-maximal effect.
SMILES,GLP-1R inv ag,GLP-1R agonist,PTHR1 ag,HEK293 tox
COc1ccc(Cl)cc1NC(=O)CN(C)CC(=O)Nc1c(C)n(C)n(-c2ccccc2)c1=O,10µM*,0%,i,-2%
Cc1c(C(=O)Nc2ccccc2)sc2nc(-c3cc4ccccc4oc3=O)[nH]c(=O)c12,7%,/,2%,1%
Nc1nc(F)nc2c1ncn2[C@@H]1O[C@H](COP(=O)(O)O)[C@@H](O)[C@@H]1O,/,-2%,/,/
CN(C)Cc1ccccc1C(O)(c1ccccc1)c1ccccc1,?,2%,-5%,-6%
Cc1ccc(OCCn2cc(C(=O)c3ccco3)c3ccccc32)cc1C,10µM*,/,-3%,-21%
OC(c1cccc(OCc2ccccc2)c1)c1nnc(-c2ccccc2)o1 (stereo unspecified),10µM*,3%,-26%,-3%
O=C(NC1CCN(Cc2ccccc2)C1)c1cc(COc2ccc(F)cc2F)on1 (stereo unspecified),?,13%,-7%,1%
CSc1ccc(CCNC(=O)c2ccc(CS(=O)(=O)c3ccc(Br)cc3)o2)cc1,?,/,-33%,-22%
O=C1CSC(c2cn(-c3ccccc3)nc2-c2cc3ccccc3o2)N1Cc1ccccc1 (stereo unspecified),?,-1%,i,10%
COc1ccccc1N1CCN(C(=O)CSc2nc3ccccc3nc2N2CCC(C)CC2)CC1,5µM*,9%,-21%,-1%
O=C(Nc1ccn(CCCN2CCN(Cc3cccc4ccccc34)CC2)c(=O)n1)OCc1ccccc1,7.9µM*,2%,-39%,-7%
CCCCCCCn1c(=O)c(C(=O)OC)c(N)c2ccccc21,11µM*,17%,-29%,3%
COc1ccc(Cl)cc1NC(=O)CN(C)C(=O)c1cc2c(F)cccc2s1,?,-4%,-31%,-23%
CCOC(=O)c1ccc(NC(=S)Nc2cccc(C)n2)cc1,0%,8%,i,1.3µM*
Cc1ccc(C(O)(c2ccccc2)c2ccccc2C(C)N(C)C)c(C)c1 (stereo unspecified),10µM*,-7%,-29%,?
CC(C)(C)c1ccc(OCCCNC2CCCC2)cc1,10µM*,8%,i,?
Cc1ccc(N(Cc2cccs2)C(=O)c2ccccc2Cl)cc1,?,/,-24%,4%
O=C(CN(Cc1ccco1)Cc1ccco1)Nc1cc(S(=O)(=O)N2CCCCC2)ccc1Cl,10µM*,-3%,-26%,-3%
CN1CCCC(CC2c3ccccc3Sc3ccccc32)C1 (stereo unspecified),?,-8%,-16%,-22%
COc1ccc(Nc2nc(N)c(C(=O)c3ccc(F)cc3)s2)cc1,?,-12%,-23%,13%
Cc1cccc(N(C)c2nc3ccc(C(=O)c4ccccc4)cc3n3c(C)nnc23)c1,3%,/,-89%,11%
S=C(NNc1cccc(Cl)c1)NC1CCCCC1,10µM*,9%,-3%,?
Cc1ccc(CNC(=O)c2cc3c(=O)n(Cc4ccco4)ccc3nc2C)cc1,?,/,-14%,-10%
CC(C)C(=O)Nc1ccc(N2CCN(C(=O)c3cccs3)CC2)cc1,-18%,-6%,i,-19%
COc1ccc(Cl)cc1NS(=O)(=O)c1ccc(OC)c(OC)c1,-2%,-8%,-23%[57.5 µM],2%
SMILES,GLP-1R inv ag,GLP-1R agonist,PTHR1 ag,HEK293 tox
Cc1ccc(NC(=O)C(=O)NCC(c2cccnc2)N2CCN(Cc3ccccc3)CC2)cc1Cl (stereo unspecified),9%,/,-27%,3%
O=P(O)(O)C(O)(Cc1cnc2ccccn12)P(=O)(O)O,/,-6%,/,/
COc1ccccc1N1CCN(C(=O)c2cc(-c3ccccc3)nc3c2cnn3C(C)C)CC1,11µM*,0%,-25%,4%
O=C(Oc1cccc2cccnc12)c1ccco1,10µM*,-1%,i,?
CCOC(=O)c1c(NC(=O)CN2CCN(C)CC2)sc(C(=O)Nc2ccccc2)c1C,13µM*,17%,i,-13%
COc1ccc(C2c3ccc4ccccc4c3Oc3ncn(CCO)c(=N)c32)cc1 (stereo unspecified),?,14%,-12%,-26%
Cc1cccc(NC(=O)c2ccc3c(c2)OCCO3)c1,11µM*,8%,-23%,-14%
COC(=O)c1c(N)n(-c2cc(Cl)cc(Cl)c2)c2nc3ccccc3nc12,18%,9%,i,-8%
COc1ccc(C)cc1S(=O)(=O)Nc1cc(Cl)ccc1Cl,8.9µM*,-34%,i,11%
Cc1cccc(NC(=O)c2cc(-c3ccc(C)s3)nc3ccccc23)n1,10µM*,-14%,-42%,-4%
Cc1ccc(-c2nn(-c3ccccc3)cc2C2SCC(=O)N2Cc2ccccc2)o1 (stereo unspecified),11µM*,11%,-7%,6%
COc1ccccc1N1CCN(C(=O)c2ccccc2Oc2ccccc2)CC1,8.9µM*,3%,i,-6%
O=c1c(Cc2ccc(F)cc2)c(O)ccn1Cc1cccc(Cl)c1,7.9µM*,-10%,-18%,-7%
CCN(CC)CCN(C(=O)c1cc2ccccc2cc1OC)c1nc2ccc(F)cc2s1,5µM*,-6%,i,-26%
Cc1cccc(OCCNC(=O)c2cccc(Oc3ccc(C(F)(F)F)cc3[N+](=O)[O-])c2)c1,2.5µM*,-2%,-12%,-18%
O=C(NCc1cccc(Cl)c1)c1cc(COc2ccc3ncccc3c2)on1,10µM*,12%,-39%,-5%
O=C(CN1CCCN(S(=O)(=O)c2ccc(Br)cc2)CC1)Nc1cccc(C(F)(F)F)c1,?,/,-35%,-2%
CCCOc1ccc(C(O)C(CN2CCOCC2)c2ccccc2)cc1 (stereo unspecified),?,-9%,-4%[57.5 µM],-7%
COC(=O)c1ccc(CN2CCC(Oc3ccc(C(=O)N4CCCCC4)cc3)CC2)cc1,?,-3%,-31%,-5%
Cc1ccc(C)c(OCCC(=O)N2CCN(S(=O)(=O)c3cc(C)ccc3C)CC2)c1,11µM*,11%,-26%,-10%
COc1ccc(CCC(C)N2CCC(CO)(Cc3ccccc3)CC2)cc1 (stereo unspecified),7.9µM*,7%,-5%,0%
Cc1ccc(Cl)cc1N1CCN(CCCNc2ncnc3onc(-c4ccc(Cl)cc4)c23)CC1,-5%,-1%,-17%,-1%
